Experimental data reported in PubChem BioAssay.
For some assays here: Results with a measured potency or affinity are listed apart. Activity calls are given as the source filed them. The rule behind the calls is not given here.

These compounds were tested against Plasmodium falciparum protein kinase 6 (PK6, PF3D7_1337100) (UniProt Q8IDW1) (assay: PfPK6 kinase inhibitors, biochemical, TCAMS library (AID 1159586)). Conditions: recombinant PfPK6, Kinase-Glo ATP depletion luminescence.
Chain of Plasmodium falciparum protein kinase 6 (PK6, PF3D7_1337100) (Q8IDW1 1-305): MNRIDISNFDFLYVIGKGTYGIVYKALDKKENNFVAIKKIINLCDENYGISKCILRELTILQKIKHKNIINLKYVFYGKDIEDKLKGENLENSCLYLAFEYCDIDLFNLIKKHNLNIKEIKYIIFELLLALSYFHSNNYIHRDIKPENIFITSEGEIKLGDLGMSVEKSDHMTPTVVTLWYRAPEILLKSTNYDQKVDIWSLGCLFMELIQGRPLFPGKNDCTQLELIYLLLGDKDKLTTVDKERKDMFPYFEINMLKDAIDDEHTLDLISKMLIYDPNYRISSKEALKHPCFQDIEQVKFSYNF

Structure (SMILES)	outcome
CN(CCCCCN1CCC(NC(=O)Nc2ccc(C(F)(F)F)cc2)C1)C(=O)/C=C/c1ccc(Cl)c(Cl)c1 (stereo not given)	inactive
O=[N+]([O-])c1cccc(CNCC2CCN(Cc3ccc4ccccc4c3)CC2)c1	inactive
CCCCCCN1CCC(CNCc2cccc([N+](=O)[O-])c2)CC1	inactive
COc1ccc(-c2nonc2NC(=O)c2ccc(OC(C)C)cc2)cc1OC	inactive
CN1CCN(CC(O)CNC(=O)Nc2ccc(Cl)cc2)CC1 (stereo not given)	inactive
CCN(CC)S(=O)(=O)n1ncc2c3c(N)nc(N)nc3ccc21	inactive
CCNc1cc(C(=O)N[C@@H](Cc2ccccc2)[C@H](O)CNC23CC4CC(CC(C4)C2)C3)cc(N2CCCCS2(=O)=O)c1	inactive
Cn1cncc1-c1ccc2ncnc(Nc3ccc4c(cnn4Cc4ccccc4)c3)c2c1	inactive
CNC(=O)c1cc(NCCCNCc2ccc(Cl)c(C(F)(F)F)c2)nc2ccccc12	inactive
O=C(N[C@@H](Cc1ccccc1)C(=O)NCCN1CCCCC1)c1ccc(O)c(-c2cccc(C(F)(F)F)c2)c1	inactive
CN(C)CCNCc1ccc(-c2cccc(-c3nc4ccccc4[nH]3)c2)cc1	inactive
Cc1cc(N[C@@H](Cc2ccccc2)C(=O)Nc2ccccc2)nc(NCCc2ccc(F)cc2)n1	inactive
CC(=O)Nc1nc(C(=O)Nc2cccc(-c3cccc(-c4nc5c(C)cccc5[nH]4)c3)c2)cs1	inactive
O=C(Nc1ccc(-c2csc3nccn23)cc1)c1ccc(Cl)cc1	inactive
CN(CC(=O)Nc1ccc(F)cc1)C(=O)c1ccc(-c2ccc(F)cc2)o1	inactive
Cc1ccc(-c2cnc(N)c3cc(-c4ccnc(N)n4)ccc23)cc1	inactive
CCNc1cc(C(=O)N[C@@H](Cc2ccccc2)[C@H](O)CNCCc2cccc3ccccc23)cc(N2CCCC2=O)c1	inactive
Nc1cc(-c2cccc(Cl)c2)nn1-c1ccnc2cc(Cl)ccc12	inactive
Cc1cccc(CNc2nccc3[nH]c4ccccc4c23)c1	inactive
COc1ccccc1CCCON1C(N)=NC(N)=NC1(C)C	inactive

Structure (SMILES)	outcome
CC1CCC(NC(=O)c2nn(-c3ccc(Cl)cc3)c(=O)c3ccccc23)CC1 (stereo not given)	inactive
CC1(C)N=C(N)N=C(N)N1c1cc(Cl)c(Cl)cc1Cl	inactive
COc1cccc(-c2cc(C(=O)Nc3ccc4nc(-c5ccccc5)[nH]c4c3)[nH]n2)c1	inactive
Cc1cc(NCC(c2ccccc2)c2ccccc2)nc(NCC2CCCCC2)n1	inactive
C=CCc1cc(OC)ccc1OCCCOc1c(C)nc(N)nc1N	inactive
Cc1c(-c2ccc(C(=O)NC3CC(C)(C)NC(C)(C)C3)cc2)[nH]c2cc(Cl)c(Cl)cc12	inactive
CC(C)NCc1ccc(-c2ccc(NC(=O)c3ccc(Cl)cc3)cc2)cc1	inactive
CN1CCN(c2cccc(-c3nnc(-c4ccc(OCC(=O)NCc5cccc(C(F)(F)F)c5)c([N+](=O)[O-])c4)o3)c2)CC1	inactive
N#Cc1ccc(CN2CCC(Oc3ccc(NC(=O)c4cccs4)cc3Cl)C2)cc1 (stereo not given)	inactive
COc1ccc(NC(=O)CSc2nc(-c3ccccc3Cl)ns2)cc1OC	inactive
CCNc1cc(C(=O)N[C@@H](Cc2ccccc2)[C@H](O)CNC2(C(C)C)CCC2)cc(N2CCCCS2(=O)=O)c1	inactive
COc1ccc(-c2c3c(=O)n(C)c(=O)n(C)c3c3nnc4ccccc4n23)cc1	inactive
COc1ccc(NC(=O)c2cn(-c3ccc(C(C)(C)C)cc3)nc2C)cc1N1CCN(C)CC1	inactive
Cc1cc(NN=Cc2ccccc2F)c2cc(C(F)(F)F)ccc2n1	inactive
COc1ccc2nccc([C@@H](O)CN3CCC(NCCOc4ccc(F)cc4Cl)CC3)c2c1	inactive
O=[N+]([O-])c1ccc(Oc2ccccc2CNCC2CCN(CC3CCCCC3)CC2)cc1	inactive
COc1ccc(Cl)cc1N1CCN(CCCNC(=O)c2ccc(-c3nc4cc(Cl)c(C)cc4[nH]3)c(F)c2)CC1	inactive
c1csc(-c2nc(NCC3CCCO3)ncc2-c2ccsc2)n1 (stereo not given)	inactive
CCOc1ccc(C(C)NC(=O)C2COc3ccccc3O2)cc1OCC (stereo not given)	inactive
CC1(C)N=C(N)N=C(N)N1OCCCOc1cc(Cl)cc(Cl)c1	inactive

These compounds were tested against Protein kinase 7 (PK7), Plasmodium falciparum 3D7 (PF3D7_0213400) (UniProt Q7YTF7) (assay: inhibition of Plasmodium PK7 catalytic activity – biochemical, TCAMS antimalarial set, Kinase-Glo luminescence (AID 1159587)). Conditions: recombinant PfPK7, Kinase-Glo ATP depletion luminescence.
Chain of Protein kinase 7 (PK7), Plasmodium falciparum 3D7 (PF3D7_0213400) (Q7YTF7 1-343): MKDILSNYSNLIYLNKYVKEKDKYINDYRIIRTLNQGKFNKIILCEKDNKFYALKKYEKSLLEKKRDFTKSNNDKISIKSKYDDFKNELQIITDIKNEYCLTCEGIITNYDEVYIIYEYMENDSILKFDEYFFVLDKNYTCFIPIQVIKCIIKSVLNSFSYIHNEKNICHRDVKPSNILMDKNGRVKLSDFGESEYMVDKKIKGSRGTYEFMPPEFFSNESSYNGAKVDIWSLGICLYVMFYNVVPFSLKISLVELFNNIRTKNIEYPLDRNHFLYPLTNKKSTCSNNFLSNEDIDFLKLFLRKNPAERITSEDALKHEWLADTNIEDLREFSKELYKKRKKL

Structure (SMILES)	outcome
CN(CCCCCN1CCC(NC(=O)Nc2ccc(C(F)(F)F)cc2)C1)C(=O)/C=C/c1ccc(Cl)c(Cl)c1 (stereo not given)	inactive
O=[N+]([O-])c1cccc(CNCC2CCN(Cc3ccc4ccccc4c3)CC2)c1	inactive
CCCCCCN1CCC(CNCc2cccc([N+](=O)[O-])c2)CC1	inactive
COc1ccc(-c2nonc2NC(=O)c2ccc(OC(C)C)cc2)cc1OC	inactive
CN1CCN(CC(O)CNC(=O)Nc2ccc(Cl)cc2)CC1 (stereo not given)	inactive
CCN(CC)S(=O)(=O)n1ncc2c3c(N)nc(N)nc3ccc21	inactive
CCNc1cc(C(=O)N[C@@H](Cc2ccccc2)[C@H](O)CNC23CC4CC(CC(C4)C2)C3)cc(N2CCCCS2(=O)=O)c1	inactive
Cn1cncc1-c1ccc2ncnc(Nc3ccc4c(cnn4Cc4ccccc4)c3)c2c1	inactive
CNC(=O)c1cc(NCCCNCc2ccc(Cl)c(C(F)(F)F)c2)nc2ccccc12	inactive
O=C(N[C@@H](Cc1ccccc1)C(=O)NCCN1CCCCC1)c1ccc(O)c(-c2cccc(C(F)(F)F)c2)c1	inactive
CN(C)CCNCc1ccc(-c2cccc(-c3nc4ccccc4[nH]3)c2)cc1	inactive
Cc1cc(N[C@@H](Cc2ccccc2)C(=O)Nc2ccccc2)nc(NCCc2ccc(F)cc2)n1	inactive
CC(=O)Nc1nc(C(=O)Nc2cccc(-c3cccc(-c4nc5c(C)cccc5[nH]4)c3)c2)cs1	inactive
O=C(Nc1ccc(-c2csc3nccn23)cc1)c1ccc(Cl)cc1	inactive
CN(CC(=O)Nc1ccc(F)cc1)C(=O)c1ccc(-c2ccc(F)cc2)o1	inactive
Cc1ccc(-c2cnc(N)c3cc(-c4ccnc(N)n4)ccc23)cc1	inactive
CCNc1cc(C(=O)N[C@@H](Cc2ccccc2)[C@H](O)CNCCc2cccc3ccccc23)cc(N2CCCC2=O)c1	inactive
Nc1cc(-c2cccc(Cl)c2)nn1-c1ccnc2cc(Cl)ccc12	inactive
Cc1cccc(CNc2nccc3[nH]c4ccccc4c23)c1	inactive
COc1ccccc1CCCON1C(N)=NC(N)=NC1(C)C	inactive

Structure (SMILES)	outcome
CC1CCC(NC(=O)c2nn(-c3ccc(Cl)cc3)c(=O)c3ccccc23)CC1 (stereo not given)	inactive
CC1(C)N=C(N)N=C(N)N1c1cc(Cl)c(Cl)cc1Cl	inactive
COc1cccc(-c2cc(C(=O)Nc3ccc4nc(-c5ccccc5)[nH]c4c3)[nH]n2)c1	inactive
Cc1cc(NCC(c2ccccc2)c2ccccc2)nc(NCC2CCCCC2)n1	inactive
C=CCc1cc(OC)ccc1OCCCOc1c(C)nc(N)nc1N	inactive
Cc1c(-c2ccc(C(=O)NC3CC(C)(C)NC(C)(C)C3)cc2)[nH]c2cc(Cl)c(Cl)cc12	inactive
CC(C)NCc1ccc(-c2ccc(NC(=O)c3ccc(Cl)cc3)cc2)cc1	inactive
CN1CCN(c2cccc(-c3nnc(-c4ccc(OCC(=O)NCc5cccc(C(F)(F)F)c5)c([N+](=O)[O-])c4)o3)c2)CC1	inactive
N#Cc1ccc(CN2CCC(Oc3ccc(NC(=O)c4cccs4)cc3Cl)C2)cc1 (stereo not given)	inactive
COc1ccc(NC(=O)CSc2nc(-c3ccccc3Cl)ns2)cc1OC	inactive
CCNc1cc(C(=O)N[C@@H](Cc2ccccc2)[C@H](O)CNC2(C(C)C)CCC2)cc(N2CCCCS2(=O)=O)c1	inactive
COc1ccc(-c2c3c(=O)n(C)c(=O)n(C)c3c3nnc4ccccc4n23)cc1	inactive
COc1ccc(NC(=O)c2cn(-c3ccc(C(C)(C)C)cc3)nc2C)cc1N1CCN(C)CC1	inactive
Cc1cc(NN=Cc2ccccc2F)c2cc(C(F)(F)F)ccc2n1	inactive
COc1ccc2nccc([C@@H](O)CN3CCC(NCCOc4ccc(F)cc4Cl)CC3)c2c1	inactive
O=[N+]([O-])c1ccc(Oc2ccccc2CNCC2CCN(CC3CCCCC3)CC2)cc1	inactive
COc1ccc(Cl)cc1N1CCN(CCCNC(=O)c2ccc(-c3nc4cc(Cl)c(C)cc4[nH]3)c(F)c2)CC1	inactive
c1csc(-c2nc(NCC3CCCO3)ncc2-c2ccsc2)n1 (stereo not given)	inactive
CCOc1ccc(C(C)NC(=O)C2COc3ccccc3O2)cc1OCC (stereo not given)	inactive
CC1(C)N=C(N)N=C(N)N1OCCCOc1cc(Cl)cc(Cl)c1	inactive
